Experimental data: PubChem BioAssay (EPA / NIEHS)
Records with an inconclusive call do not appear. Active and inactive are the calls of the source. Rule for the calls: active = hit-call score of the fitted dose curve at least 0.9, where 1 is the maximum; inconclusive = response in the unintended direction; inactive = score below 0.9.

Test: ATG_Hpa5_TRANS: Attagene TRANS-FACTORIAL HepG2 Assay for human GAL4-Hpa5 Hepatocyte Transcription Factor Basal Promoter (AID 2282975);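 note: hits are increases in reporter mRNA over DMSO baseline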
Details: HepG2 Attagene GAL4-Hpa5 transcription reporter
Method: ATG_TRANS is a cell-based, multiplexed-readout assay that uses HepG2, a human liver cell line, with measurements taken at 24 hours after chemical dosing in a 24-well plate.ATG_Hpa5_TRANS is one of 30 assay component(s) measured or calculated from the ATG_TRANS assay. It is designed to make measurements of mRNA induction, a form of inducible reporter, as detected with fluorescence intensity signals by Reverse transcription polymerase chain reaction (RT-PCR) and Capillary electrophoresis technology.Data from the assay component ATG_Hpa5_TRANS was analyzed into 1 assay endpoint. This assay endpoint, ATG_Hpa5_TRANS, was analyzed in the positive analysis fitting direction relative to DMSO as the negative control and baseline of activity. Using a type of inducible reporter, measures of mRNA for gain-of-signal activity can be used to understand the background control at the transcription factor-level as they relate to the gene . Furthermore, this assay endpoint can be referred to as a secondary readout, because this assay has produced multiple assay endpoints where this one serves a background control function. To generalize the intended target to other relatable targets, this assay endpoint is annotated to the background measurement intended target family, where the subfamily is internal marker.
Human liver HepG2 cells are transiently transfected with multiple reporter transcription units (MRTUs) in 6-well plates using FuGene 6 reagent (Roche; 3 ml FuGene/1 mg DNA). The MRTU constructs are regulated by a cis-regulating element (promoter). […] A major difference between the CIS and TRANS system is that in CIS activities of endogenous TFs are measured, whereas the TRANS assay evaluates changes in activities of exogenous, chimeric NR-Gal4 proteins. […] At the end of 24 hour incubation, total RNA was isolated using TriZol reagent (Invitrogen). The isolated RNA is then reverse-transcribed using oligo(dT) primer and Mo-MLV reverse transcriptase (Invitrogen) with DNAse I (Ambion) treatment for 30 min. The one-tenth of the produced cDNA was amplified by PCR using Taq DNA polymerase (Invitrogen) and two reporter sequence-specific primers. The PCR products were fluorescently labeled by primer extension with 6-arboxyfluorescein (6-FAM) 5'-labeled reporter sequence-specific primer (2 min at 95 C, 20 s at 68 C and 10 min at 72 C) and these products were digested with 5U of HpaI (New England Biolabs) for 2h at 37 C. The fragments were purified using Qiaquick PCR columns (Qiagen), analyzed on an ABI 3130xL genetic analyzer (Applied Biosystems) with peak positions identified by using a set of X-rhodamine (ROX)-labeled MapMarker1000 molecular weight standards (BioVentures). The raw capillary electrophoresis data was processed using Attagraph software (Attagene).
In the case of `CCCSP(=O)(OCC)Oc1ccc(Br)cc1Cl` (stereo not given), the outcome was “inactive”.
In the case of `COP(=O)(NC(C)=O)SC` (stereo not given), the outcome was “inactive”.
In the case of `CCOP(=S)(OCC)OC(Cl)C(Cl)(Cl)Cl` (stereo not given), the outcome was “inactive”.
For `CCOC(=O)COc1cc(-c2nn(C)c(OC(F)F)c2Cl)c(F)cc1Cl`, the outcome was “inactive”.
In the case of `CCc1cnc(C2=NC(C)(C(C)C)C(=O)N2)c(C(=O)O)c1` (stereo not given), the outcome was “inactive”.
With `CCOP(=O)(SC(C)CC)N1CCSC1=O` (stereo not given) the outcome was “inactive”.
For `C#CC(C)(C)NC(=O)c1cc(Cl)cc(Cl)c1`, the outcome was “inactive”.
For `Nc1c(Cl)cc([N+](=O)[O-])cc1Cl`, the outcome was “inactive”.
With `CCOP(=S)(OCC)Oc1cc(C)nc(C(C)C)n1` the outcome was “inactive”.
With `CC[C@H](C)[C@H]1O[C@]2(C=C[C@@H]1C)C[C@@H]1C[C@@H](C/C=C(\C)[C@@H](O[C@H]3C[C@H](OC)[C@@H](O[C@H]4C[C@H](OC)[C@@H](NC)[C@H](C)O4)[C@H](C)O3)[C@@H](C)/C=C/C=C3\CO[C@@H]4[C@H](O)C(C)=C[C@@H](C(=O)O1)[C@]34O)O2` the outcome was “inactive”.
With `CSC1=N[C@@](C)(c2ccccc2)C(=O)N1Nc1ccccc1` the outcome was “inactive”.
With `COP(=O)(OC)SCn1c(=O)oc2cc(Cl)cnc21` the outcome was “inactive”.
With `O=[N+]([O-])c1cc(C(F)(F)F)c(Cl)c([N+](=O)[O-])c1Nc1ncc(C(F)(F)F)cc1Cl` the outcome was “inactive”.
In the case of `O=C(O)c1cc(Oc2ccc(C(F)(F)F)cc2Cl)ccc1[N+](=O)[O-]`, the outcome was “inactive”.
For `N#CSCSC#N`, the outcome was “inactive”.
With `CCOP(=O)(NC(C)C)Oc1ccc(SC)c(C)c1` (stereo not given) the outcome was “inactive”.
For `CNc1cnn(-c2cccc(C(F)(F)F)c2)c(=O)c1Cl`, the outcome was “inactive”.
With `CC(=NC#N)N(C)Cc1ccc(Cl)nc1` the outcome was “inactive”.
With `CCCCN(CC)c1c([N+](=O)[O-])cc(C(F)(F)F)cc1[N+](=O)[O-]` the outcome was “inactive”.
For `CCC(=O)Nc1ccc(Cl)c(Cl)c1`, the outcome was “inactive”.
With `CNC(=O)Oc1cccc2c1OC(C)(C)O2` the outcome was “inactive”.
For `CCC(CC)Nc1c([N+](=O)[O-])cc(C)c(C)c1[N+](=O)[O-]`, the outcome was “inactive”.
In the case of `CC(C)N(C(=O)SCC(Cl)=C(Cl)Cl)C(C)C`, the outcome was “inactive”.
In the case of `CN(C)[C@@H]1C(=O)C(C(N)=O)=C(O)[C@@]2(O)C(=O)C3=C(O)c4c(O)cccc4[C@@](C)(O)[C@H]3[C@H](O)[C@@H]12`, the outcome was “inactive”.
In the case of `CC(Oc1cccc(Cl)c1)C(=O)O` (stereo not given), the outcome was “inactive”.
In the case of `CSc1nc(NC(C)C)nc(NC(C)C)n1`, the outcome was “inactive”.
With `CCCCSP(=O)(SCCCC)SCCCC` the outcome was “inactive”.
For `C[Si](Cn1cncn1)(c1ccc(F)cc1)c1ccc(F)cc1`, the outcome was “inactive”.
For `CCCSP(=O)(OCC)SCCC`, the outcome was “inactive”.
With `CCNc1nc(Cl)nc(NC(C)(C)C#N)n1` the outcome was “inactive”.
With `CC(C)=CC1C(C(=O)OCN2C(=O)C3=C(CCCC3)C2=O)C1(C)C` (stereo not given) the outcome was “inactive”.
With `CNC(=O)ON=C(C)SC` the outcome was “inactive”.
For `C#CCC1=C(C)C(OC(=O)C2C(C=C(C)C)C2(C)C)CC1=O` (stereo not given), the outcome was “inactive”.
For `CCOC(=O)CC(SP(=O)(OC)OC)C(=O)OCC` (stereo not given), the outcome was “inactive”.
In the case of `CCCOCC(=Nc1ccc(Cl)cc1C(F)(F)F)n1ccnc1`, the outcome was “inactive”.
With `CCC(=NOC/C=C/Cl)C1=C(O)CC(C2CCOCC2)CC1=O` (stereo not given) the outcome was “inactive”.
For `COc1ccc(C(=CC(=O)N2CCOCC2)c2ccc(Cl)cc2)cc1OC`, the outcome was “inactive”.
For `O=c1ccc(=O)[nH][nH]1`, the outcome was “inactive”.
For `CC(C)[C@H](C(=O)O[C@H](C#N)c1cccc(Oc2ccccc2)c1)c1ccc(Cl)cc1`, the outcome was “inactive”.
In the case of `CON=C(C(=O)OC)c1ccccc1CON=C(C)c1cccc(C(F)(F)F)c1`, the outcome was “inactive”.
